Activity calls are given as the source filed them.

One experiment concerns the target Albumin (Bos taurus) (UniProt P02769). Nature of the experiment: compounds binding labelled BSA control protein – biochemical, small-molecule microarray, Alexa647 label, 635/667 nm fluorescence, artefact control for SMM control protein annotation, profiling panel (AID 1118).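 Further: score merges 667 nm emission intensity and signal-to-noise per printed compound spot.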 To be noted: BSA-A647 binding, fluorescence 635 nm, higher = more signal.
Experiment [1] is described as follows: probe aXIP binding to arrayed compounds – biochemical, NeuroSMM set, 635/667 nm fluorescence, primary screen (AID 1119).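 Further: probe is the protein aXip251-270 applied at 1 µg/mL to compound-printed slides; binding of probe to printed compounds measured as 667 nm fluorescence plus signal to noise.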 Particulars: small-molecule microarray, higher = more signal, called active from +8 up or from −8 down.
Experiment [2] can be described thus: probe aNOTCH3 binding on compound microarray – biochemical, small-molecule microarray, 635/667 nm fluorescence, primary screen (AID 1120).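 Further: probe is a biotin-tagged antibody raised against NOTCH3 rather than NOTCH3 protein; score merges spot fluorescence near 667 nm with spot signal to noise.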 Particulars: higher = more signal.
Experiment [3] is described as follows: probe aNOTCH2 binding on compound microarray – biochemical, small-molecule microarray, 635/667 nm fluorescence, primary screen (AID 1121).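 Further: score merges feature fluorescence read at 667 nm with its signal to noise.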 Particulars: higher = more signal.
The target in experiment [4] is Carbonic anhydrase 2 (Homo sapiens) (UniProt P00918). In words: compounds binding carbonic anhydrase 2 – biochemical, small-molecule microarray, Alexa647-labelled CAII, profiling panel (AID 1122). To be noted: CAII-A647 binding fluorescence, higher = more signal.
A short description of experiment [5]: COS7 lysate on small-molecule microarray, probe aHis, 635 nm (AID 1123).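 Further: z-score combines 667nm fluorescence intensity with signal-to-noise per printed compound spot.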 Particulars: COS7 cell lysate, fluorescence, higher = more signal.
The nature of experiment [6]: probe aLAP1 signal on lysate-treated microarray – cell lysate, small-molecule microarray, COS7 lysate, primary screen (AID 1124).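 Further: lysate comes from COS7 cells expressing LAP1 and is applied at 0.3 µg/mL; score merges spot fluorescence near 667 nm with signal-to-noise over triplicate slides.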 Particulars: probe aLAP1, fluorescence, higher = more signal.
A further experiment concerns Sam68 (KHDRBS1). In words: compounds binding KHDRBS1 protein – biochemical, small-molecule microarray, 635 nm fluorescence, primary screen (AID 1125).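 Further: score merges 667 nm channel intensity with signal to noise over triplicate slides.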 To be noted: higher = more signal.
Experiment [7] deals with Chordin-like protein 2 (CHRDL2). Nature of the experiment: compounds binding chordin-like 2 – biochemical, small-molecule microarray, 635 nm fluorescence, primary screen (AID 1126).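 Further: printed compound slides probed with Chrdl2 protein at 4 µg/mL for 1 h at 4 C; score merges 667 nm emission intensity with signal to noise over three replicate slides.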 To be noted: fluorescence 635 nm, higher = more signal.
For experiment [8], the target named is Concanavalin-A (Canavalia ensiformis) (UniProt P02866). In words: compounds binding concanavalin A lectin – biochemical, small-molecule microarray, Alexa647 label, 635 nm, artefact control for SMM control protein annotation, primary screen (AID 1127).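 Further: z combines 667 nm emission intensity with signal-to-noise across three replicate slides.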 To be noted: ConA-A647 binding fluorescence, higher = more signal.
Sequence of Concanavalin-A (Canavalia ensiformis) (P02866 whole entry, looked up): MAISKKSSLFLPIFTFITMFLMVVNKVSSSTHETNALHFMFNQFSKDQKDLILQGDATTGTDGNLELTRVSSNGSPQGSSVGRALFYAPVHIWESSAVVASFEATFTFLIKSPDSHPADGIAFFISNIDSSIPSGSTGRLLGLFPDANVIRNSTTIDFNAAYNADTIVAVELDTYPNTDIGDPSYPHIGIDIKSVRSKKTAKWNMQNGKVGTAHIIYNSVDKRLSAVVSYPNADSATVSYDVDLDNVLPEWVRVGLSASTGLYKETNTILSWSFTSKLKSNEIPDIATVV

Sequence of Albumin (Bos taurus) (P02769 whole entry, looked up): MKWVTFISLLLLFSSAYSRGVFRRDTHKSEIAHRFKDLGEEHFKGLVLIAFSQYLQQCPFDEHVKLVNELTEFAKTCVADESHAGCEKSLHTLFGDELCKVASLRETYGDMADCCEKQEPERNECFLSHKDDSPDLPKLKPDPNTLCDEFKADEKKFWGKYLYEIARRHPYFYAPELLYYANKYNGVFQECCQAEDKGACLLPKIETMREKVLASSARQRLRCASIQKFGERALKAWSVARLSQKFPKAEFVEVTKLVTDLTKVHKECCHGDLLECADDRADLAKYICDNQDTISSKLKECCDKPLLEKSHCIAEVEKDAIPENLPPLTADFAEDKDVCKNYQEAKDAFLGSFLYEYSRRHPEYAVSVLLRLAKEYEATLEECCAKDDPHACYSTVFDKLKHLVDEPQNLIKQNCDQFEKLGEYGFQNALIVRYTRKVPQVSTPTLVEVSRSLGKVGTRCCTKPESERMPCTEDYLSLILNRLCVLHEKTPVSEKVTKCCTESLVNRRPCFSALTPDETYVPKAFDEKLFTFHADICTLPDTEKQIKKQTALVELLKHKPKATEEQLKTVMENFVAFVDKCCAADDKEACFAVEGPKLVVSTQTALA

Take `Cc1cc2c(nc1C)CCCCN2CC(C)ON=C[C@@H](C)[C@H](OCc1ccccc1)C(C)C` (stereo not given in full): the composite z-score in the experiment with Albumin (Bos taurus) was -0.256; in experiment [2], -0.545; in experiment [3], -0.237; in [4], -0.523; in experiment [5] it was -0.602; in [6], -0.708. Further, the composite z-score with Sam68 (KHDRBS1) was -0.465; in experiment [7] it was -2.12; in [8], -1.34. Further, the composite Z-score in [1] was -0.77 (inactive).
Turning to `COc1ccc(COC(=O)NN=C2C[C@@H](O)[C@@H](O)[C@@H]3[C@@H]4C(=O)N(c5cccc(Oc6ccccc6)c5)C(=O)[C@@H]4CC[C@@H]23)cc1`, the composite z-score with Albumin (Bos taurus) was 0.267; in experiment [2], 0.123; in [3] it was -0.149; in experiment [4] it was 0.0806; in experiment [5] it was 0.303; in [6] it was -0.116. The composite z-score in the experiment on Sam68 (KHDRBS1) is -0.456; in experiment [7] it was -0.424; in experiment [8], -0.337. For the same molecule, the composite Z-score in experiment [1] is 0.807 (inactive).
With `COC(=O)CC=C[C@@H](C)[C@@H](C=NO[C@@H](C)c1cn([C@H](CO)Cc2ccccc2)nn1)NS(=O)(=O)c1ccc(C)cc1`, the composite z-score with Albumin (Bos taurus) was -0.193; in experiment [2], 0.107; in experiment [3], -0.103; in experiment [4], -0.146; in experiment [5] it was -0.306; in [6], 0.232. Moreover, the composite z-score was 0.43 with Sam68 (KHDRBS1), 0.784 in experiment [7] and -0.419 in experiment [8]. Further, in experiment [1], the composite Z-score is -0.0278 (inactive).
Regarding `CO[C@H](C1CCCCC1)[C@H](C)C=CCC(=O)OCCCc1ccccc1`, the composite z-score with Albumin (Bos taurus) is -0.553; in [2], -0.125; in [3] it was -0.0751; in [4], -0.3; in experiment [5], -0.856; in [6], -0.133. Besides, the composite z-score in the experiment with Sam68 (KHDRBS1) is -0.53; in experiment [7], 0.562; in [8], -0.394. Also, in experiment [1], the composite Z-score is 0.349 (inactive).
Turning to `CCOC(=O)NN=C1C[C@@H](O)[C@@H](O)[C@@H]2[C@@H]3C(=O)N(C(C)(C)C)C(=O)[C@@H]3CC[C@H]12`, the composite z-score in the experiment with Albumin (Bos taurus) was -0.385; in experiment [2], 0.0431; in experiment [3], 0.272; in experiment [4], -0.257; in [5], -0.227; in [6], -0.207. Also, the composite z-score in the experiment on Sam68 (KHDRBS1) came to 0.129; in [7] it was 0.743; in [8] it was 0.383. The composite Z-score in experiment [1] is 0.288 (inactive).
As for `COc1cccc([C@H]2Oc3ccc(OC)cc3C(=NOC[C@@H](O)[C@H]3O[C@@H]4OC(C)(C)O[C@@H]4[C@H]3O)[C@@H]2O)c1`, the composite z-score with Albumin (Bos taurus) is 0.891; in [2], 0.0831; in experiment [3] it was -0.139; in experiment [4], -0.149; in [5], 0.48; in experiment [6], 0.248. Further, the composite z-score with Sam68 (KHDRBS1) is 0.706; in experiment [7] it was 0.461; in experiment [8], 0.532. Further, in experiment [1], the composite Z-score is -0.563 (inactive).
On to `C=CC1=C[C@H](O)[C@@H]2O[C@@H]2C12OCCCO2`, for which the composite z-score in the experiment with Albumin (Bos taurus) was -0.728; in experiment [2], -0.131; in [3] it was -0.0878; in experiment [4] it was 0.0206; in experiment [5], -0.281; in experiment [6], -0.115. For the same molecule, the composite z-score was 0.372 in the experiment with Sam68 (KHDRBS1), 0.202 in experiment [7] and 0.337 in experiment [8]. Besides, the composite Z-score in experiment [1] is -0.174 (inactive).
As for `O=C(NN=C1C[C@@H](O)[C@@H](O)[C@@H]2[C@@H]3C(=O)N(Cc4ccccc4)C(=O)[C@@H]3CC[C@@H]12)OCc1ccccc1`, the composite z-score was -0.225 in the experiment with Albumin (Bos taurus); 0.0591 in experiment [2]; -0.129 in experiment [3]; -0.362 in experiment [4]; -0.723 in [5]; -0.169 in experiment [6]. In addition, the composite z-score is -0.917 with Sam68 (KHDRBS1), 0.476 in experiment [7] and -0.292 in experiment [8]. Further, in experiment [1], the composite Z-score was 0.586 (inactive).
`CCN1C(=O)[C@@H]2[C@H]3C(=CC[C@@H]2C1=O)C1(OCCCO1)[C@H]1O[C@H]1[C@H]3O`: the composite z-score was 0.488 with Albumin (Bos taurus); 0.162 in [2]; -0.0948 in experiment [3]; 0.429 in experiment [4]; 2.12 in experiment [5]; 0.251 in [6]. In addition, the composite z-score amounted to 1.29 with Sam68 (KHDRBS1), 0.333 in [7] and 1 in experiment [8]. The composite Z-score in [1] is 0.369 (inactive).
On to `C[n+]1ccc(-c2ccc(CO)cc2)cc1`, for which the composite z-score is -0.619 in the experiment with Albumin (Bos taurus); -0.0377 in [2]; -0.157 in experiment [3]; 0.68 in experiment [4]; -0.702 in [5]; 0.372 in experiment [6]. Further, the composite z-score was 0.364 in the experiment on Sam68 (KHDRBS1), 1.54 in [7] and 1.11 in [8]. In [1], the composite Z-score was 2.7 (inactive).
Take `CCOC(=O)[C@H](Cc1ccccc1)NC(=O)CCC1CC(OC(=O)NCCc2ccc(F)cc2)CC2(CCCC(COC(=O)NCCOC)O2)O1` (stereo not given in full): the composite z-score with Albumin (Bos taurus) is 0.257; in experiment [2] it was 0.0525; in experiment [3], -0.157; in [4], 0.0121; in experiment [5] it was 1.07; in [6], 0.148. Also, the composite z-score in the experiment with Sam68 (KHDRBS1) worked out at 1.32; in experiment [7], 0.657; in experiment [8] it was 0.404. For the same molecule, in [1], the composite Z-score was 0.0225 (inactive).
As for `CC(C)=CCCC(C)=CCON=C1C[C@@H](O)[C@@H](O)[C@@H]2[C@@H]3C(=O)N(C4CCCCC4)C(=O)[C@@H]3CC[C@@H]12`, the composite z-score is 0.0108 with Albumin (Bos taurus); -0.0048 in experiment [2]; -0.13 in experiment [3]; 0.276 in experiment [4]; -0.112 in experiment [5]; 0.0694 in experiment [6]. The values for the composite z-score (in the experiment with Sam68 (KHDRBS1); in experiment [7]; in experiment [8]) were 0.493, 1.01 and 0.124, respectively. Also, the composite Z-score in experiment [1] was 0.244 (inactive).
Take `COc1ccc(O[C@H]2C=C[C@@H](c3ccccc3)O[C@@H]2COC(=O)CCC(C)=NO[C@@H]2O[C@H](COC(C)=O)[C@@H](OC(C)=O)[C@H](OC(C)=O)[C@H]2OC(C)=O)cc1`: the composite z-score with Albumin (Bos taurus) is 0.303; in experiment [2], 0.0322; in [3] it was -0.211; in experiment [4], -0.0481; in [5] it was 0.752; in experiment [6] it was 0.0839. Moreover, the results for the composite z-score (with Sam68 (KHDRBS1); in [7]; in experiment [8]) were 1.32, 0.786 and 0.544, respectively. The composite Z-score in experiment [1] was -0.211 (inactive).
Consider `COc1ccc(COC(=O)NN=C2C[C@@H](O)[C@@H](O)[C@@H]3[C@@H]4C(=O)N(Cc5ccccc5)C(=O)[C@@H]4CC[C@H]23)cc1`, for which the composite z-score with Albumin (Bos taurus) is 0.719; in experiment [2] it was 0.0418; in experiment [3], -0.348; in experiment [4] it was -0.17; in experiment [5] it was 0.341; in [6], -0.173. The results for the composite z-score (in the experiment with Sam68 (KHDRBS1); in experiment [7]; in experiment [8]) were 0.0827, -0.709 and -0.266, respectively. Further, the composite Z-score in [1] was -0.201 (inactive).
In the case of `CC(CCN1CCCCc2nc(C)c(C)cc21)=NOC[C@@H](O)COCc1ccco1`, the composite z-score in the experiment with Albumin (Bos taurus) is -0.732; in experiment [2] it was 0.149; in experiment [3] it was -0.137; in [4], -0.297; in experiment [5], -0.964; in experiment [6], -0.125. Besides, the composite z-score is 0.428 in the experiment on Sam68 (KHDRBS1), 1.63 in experiment [7] and -1.26 in [8]. For the same molecule, in experiment [1], the composite Z-score is 1.28 (inactive).
With `CCOC(=O)[C@H](Cc1ccccc1)NC(=O)CCC1CC(OC(=O)NCCc2ccc(F)cc2)CC2(CCCC(COC(=O)NCC3CCCCC3)O2)O1` (stereo not given in full), the composite z-score was 0.505 with Albumin (Bos taurus); 0.18 in [2]; -0.0294 in [3]; 0.192 in experiment [4]; 0.822 in experiment [5]; 0.236 in [6]. The figures for the composite z-score (with Sam68 (KHDRBS1); in [7]; in [8]) were 1.3, 0.74 and 1.07, respectively. Also, the composite Z-score in [1] was -0.539 (inactive).

The values are drawn from PubChem BioAssay.
